# Test results from the supplement of paper PMC8728848.
# Only a selection was taken, and the strongest signals are over-represented in it overall.
# Experiments:
# Assay in all cases: glycan array binding signal (z-score within array); higher = stronger binding
# Details in all cases: glycan notation: IUPAC condensed, linker removed
# [1] = target: GlcNAc(b1-3)Gal(b1-3)GalNAc
# Outline: (§1)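 Columns mapping to the same glycan were averaged after glycan names were converted to IUPAC-condensed notation. The data come from 3228 arrays in the Consortium for Functional Glycomics database, limited to those with an available protein sequence. Binding is reported as a within-array Z-score averaged across arrays of one protein sequence and across linkers.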
# [2] = target: GlcNAc(b1-3)Gal(b1-4)GlcNAc(b1-3)Gal(b1-4)GlcNAc(b1-2)Man(a1-3)[GlcNAc(b1-3)Gal(b1-4)GlcNAc(b1-3)Gal(b1-4)GlcNAc(b1-2)Man(a1-6)]Man(b1-4)GlcNAc(b1-4)GlcNAc
# Outline: as §1
# [3] = target: GlcNAc(b1-3)Gal(b1-4)GlcNAc(b1-3)Gal(b1-4)GlcNAc(b1-3)Gal(b1-4)GlcNAc(b1-2)Man(a1-3)[GlcNAc(b1-3)Gal(b1-4)GlcNAc(b1-3)Gal(b1-4)GlcNAc(b1-3)Gal(b1-4)GlcNAc(b1-2)Man(a1-6)]Man(b1-4)GlcNAc(b1-4)[Fuc(a1-6)]GlcNAc
# Outline: as §1
# [4] = target: GlcNAc(b1-6)Gal(b1-4)GlcNAc
# Outline: as §1
# Kdn(a2-3)Gal(b1-4)Glc = target: Kdn(a2-3)Gal(b1-4)Glc
# Outline: as §1
# [5] = target: Man(a1-2)Man(a1-3)[Man(a1-2)Man(a1-6)]Man
# Outline: as §1
# [6] = target: Man(a1-2)Man(a1-3)[Man(a1-2)Man(a1-6)]Man(a1-6)[Man(a1-2)Man(a1-2)Man(a1-3)]Man
# Outline: as §1
# [7] = target: Man(a1-2)Man(a1-6)[Man(a1-3)]Man(a1-6)[Man(a1-2)Man(a1-2)Man(a1-3)]Man(b1-4)GlcNAc(b1-4)GlcNAc
# Outline: as §1
# Man(a1-6)Man = target: Man(a1-6)Man
# Outline: as §1
# Neu5Ac(a2-3)Gal(b1-4)Glc = target: Neu5Ac(a2-3)Gal(b1-4)Glc
# Outline: as §1
# [8] = target: Neu5Ac(a2-3)Gal(b1-4)[Fuc(a1-3)]GlcNAc6S
# Outline: as §1
# [9] = target: Neu5Ac(a2-6)Gal(b1-3)GlcNAc(b1-3)[Gal(b1-4)GlcNAc(b1-6)]Gal(b1-4)Glc
# Outline: as §1
# [10] = target: Neu5Ac(a2-6)Gal(b1-4)GlcNAc(b1-3)Gal(b1-4)GlcNAc(b1-3)Gal(b1-4)GlcNAc(b1-2)Man(a1-3)[Neu5Ac(a2-6)Gal(b1-4)GlcNAc(b1-3)Gal(b1-4)GlcNAc(b1-3)Gal(b1-4)GlcNAc(b1-2)Man(a1-6)]GalNAc
# Outline: as §1
# [11] = target: Neu5Ac(a2-8)Neu5Ac(a2-3)Gal(b1-4)Glc
# Outline: as §1
# [12] = target: Neu5Ac(a2-8)Neu5Gc(a2-3)Gal(b1-4)GlcNAc
# Outline: as §1
# [13] = target: Neu5Ac9Ac(a2-3)Gal(b1-4)GlcNAc
# Outline: as §1
# [14] = target: Neu5Gc(a2-3)Gal(b1-4)GlcNAc
# Outline: as §1
binder,measurement,setting,value
Si Bti9 1b-HA (Solanum lycopersicum) (protein) MFESRPRSVLSLGVFVILVYLSSVPLPVNSQCNRGCDLALASFYVWRGSNLTLISEMFSTSIADIVSYNNRDNIPNQDSVIAGTRINIPFRCDCLNDGEVLGHAFPYRVKSGDTYDLVARNYSDLTTAQWMMKFNSYPENNIPNTVNLSVVVNCSCGNSDVSKDFGLFVTYPVRAEDNLTSVASAANVSEDIIRRYNPAAVSILDIGQGIIYIPGRDRNGNFPPLPTSTDGLSGGAKAPLFFNPAFLYKVVELKLAGRSRTSGYPYDVPDYAGYPYDVPDYALEVLFQ,glycan array binding signal (z-score),[1],-0.271
same,glycan array binding signal (z-score),[2],2.7
same,glycan array binding signal (z-score),[3],0.086
same,glycan array binding signal (z-score),[4],-0.32
same,glycan array binding signal (z-score),Kdn(a2-3)Gal(b1-4)Glc,-0.287
same,glycan array binding signal (z-score),[5],-0.589
same,glycan array binding signal (z-score),[6],-0.638
same,glycan array binding signal (z-score),[7],-0.201
same,glycan array binding signal (z-score),Man(a1-6)Man,7.42
same,glycan array binding signal (z-score),Neu5Ac(a2-3)Gal(b1-4)Glc,0.009
same,glycan array binding signal (z-score),[8],-0.438
same,glycan array binding signal (z-score),[9],-0.236
same,glycan array binding signal (z-score),[10],2.19
same,glycan array binding signal (z-score),[11],0.02
same,glycan array binding signal (z-score),[12],-0.539
same,glycan array binding signal (z-score),[13],-0.425
same,glycan array binding signal (z-score),[14],-0.219
